# In all, about 98,000 compounds went through this assay and about 4,900 (5%) were called active. No stated cut-off is given here; in the data, active means inhibition above about 30%; inactive means the rest. Only a selection was taken, and actives are over-represented in it overall.
# Experiment: growth inhibition of yeast control strain, primary screen, counter-screen for post-Golgi transport modulator project (AID 738)
# Conditions: efflux-deficient yeast background strain, growth absorbance A615, 16 h; at 10 µM; hits give high values
row,SMILES,inhibition
1,CCOc1ccc(-c2cn(S(=O)(=O)c3cccc4nsnc34)nc2N)cc1,53.9% (active)
2,COCCCNCC(=O)Nc1sc(C)c(C)c1C(=O)OC,5.81% (inactive)
3,Cc1ccc(CNC(=O)C2CC(=O)N(C3CCCCCCC3)C2)cc1 (stereo unspecified),11.5% (inactive)
4,Cn1c(=O)n(C)c2cc(C(=O)Nc3ccc4c(c3)OCO4)ccc21,1.14% (inactive)
5,O=C(Nc1ccc(-n2ccnc2P(=O)(O)c2ccccc2)cc1)c1ccccc1Br,13.2% (inactive)
6,C/C=C/C(=O)OCC(=O)Nc1ccc(F)cc1Cl,3.31% (inactive)
7,Cc1ccc(C(=O)Nc2c(C#N)c(C)c(C)n2Cc2ccccc2)cc1,17.1% (inactive)
8,CN1CCN(C(=O)C2C3C=CC(C3)C2C(=O)O)CC1 (stereo unspecified),36.6% (active)
9,O=C(Cn1cnc2c(cnn2-c2ccccc2)c1=O)NCc1ccccc1,2.17% (inactive)
10,O=C(C(c1ccccc1)c1ccccc1)N1CCN(CC(O)COc2ccccc2)CC1 (stereo unspecified),9.41% (inactive)
11,CC(Oc1ccc2ccccc2c1)C(=O)NNC(=S)NC(=O)c1ccco1 (stereo unspecified),96.2% (active)
12,Cc1nn(CCOc2ccccc2)c(=O)n1-c1ccccc1F,14% (inactive)
13,Cc1nc2ccccc2c2oc(C(=O)NCC3CCCO3)cc12 (stereo unspecified),5.49% (inactive)
14,Cc1cc(C)n(-c2c(F)c(F)c(COC(=O)c3ccccc3)c(F)c2F)n1,25.1% (inactive)
15,Cc1c(NC(=O)c2cc(-c3ccc(Cl)s3)nc3ccccc23)c(=O)n(-c2ccccc2)n1C,44.6% (active)
16,COc1cccc(NC(=O)C2c3cc(OC)c(OC)cc3C(=O)N(C)C2c2cccnc2)c1 (stereo unspecified),-0.14% (inactive)
17,Cc1ccc(-c2nnc(C)c(N3CC(C)OC(C)C3)n2)cc1 (stereo unspecified),20.1% (inactive)
18,Cc1ccccc1OC(=O)Cn1c(C(F)(F)F)nc2ccccc21,12.9% (inactive)
19,COc1ccc(C(=S)Nc2ccccc2)cc1,-2.5% (inactive)
20,CCOC(=O)c1sc(C)c2c1NC(C)(c1cccc3ccccc13)NC2=O (stereo unspecified),30.4% (active)
21,CCNc1nc(N)nc(-c2cc(Cl)ccc2OC)n1,-4.76% (inactive)

row,SMILES,inhibition
1,O=C(/C=C/c1cc2c(cc1Br)OCO2)NCc1ccc(Cl)cc1,9.36% (inactive)
2,CC(C)C(NS(=O)(=O)c1cccs1)C(=O)Nc1nc(C(C)(C)C)cs1 (stereo unspecified),16.8% (inactive)
3,O=C(Nc1ccc2c(c1)OCCO2)c1cnccn1,14.2% (inactive)
4,COc1ccc(C)cc1NC(=O)CCC(=O)Nc1nnc(C(F)(F)F)s1,0.61% (inactive)
5,Cc1cc2c(c(=O)n1C)C(C(C)C)C(C#N)=C(N)O2 (stereo unspecified),-3.4% (inactive)
6,COc1ccc(-c2noc(CSc3ccc(C)cc3)n2)cc1,4.57% (inactive)
7,CCOc1cc2[nH]c(=O)n(CCC(=O)NCc3ccc(OC)cc3)c(=O)c2cc1OCC,-0.15% (inactive)
8,COc1cc(/C=N/NC(=O)Nc2ccccc2)ccc1OCCOc1ccccc1C,-1.48% (inactive)
9,CC(C)c1ccc(-c2noc(C3CCCN(S(C)(=O)=O)C3)n2)cc1 (stereo unspecified),-5.28% (inactive)
10,CC(=O)N1CCN(C(=O)Nc2cccc(C(F)(F)F)c2)CC1,-1.91% (inactive)
11,Cc1nnc(SCC(=O)N2CCc3ccccc3C2)s1,1.25% (inactive)
12,CCN(c1ccccc1)S(=O)(=O)c1ccc(NC(=O)C(C)(C)C)cc1,28.9% (inactive)
13,O=C(Nc1ccccc1N1CCCCC1)c1cccc(F)c1,31.6% (active)
14,Cc1ccccc1OCC(=O)NCC(=O)OCC(=O)c1ccc2ccccc2c1,6.76% (inactive)
15,CCOC(=O)N1CCN(CC(=O)Nc2cc(C)nn2-c2nc3ccccc3s2)CC1,42% (active)
16,O=C(Nc1ccccc1N1CCCCC1)c1ccc2nccnc2c1,16.6% (inactive)
17,CCC(=O)Nc1ccccc1N1CCN(S(C)(=O)=O)CC1,13.1% (inactive)
18,COc1ccc(-c2nc(CCNC(=O)c3ccc(Br)o3)cs2)cc1,36.5% (active)
19,ONC(=Nc1ccccc1)c1ccccc1Cl,24.2% (inactive)
20,CC1CCN(c2nc3c(c(=O)[nH]c(=O)n3C)n2CCCc2ccccc2)CC1,30.6% (active)
21,CCOC(=O)c1[nH]c2ccc(C)cc2c1N=C(C)N(C)C,30.6% (active)

row,SMILES,inhibition
1,CC(CC(=O)Nc1cc(C(F)(F)F)ccc1Cl)c1ccccc1 (stereo unspecified),16% (inactive)
2,O=C(CC12CC3CC(CC(C3)C1)C2)Nc1ccc2c(c1)COC2=O,42.7% (active)
3,CCCNC(=O)c1c(N)n(-c2ccc(S(N)(=O)=O)cc2)c2nc3ccccc3nc12,-2.52% (inactive)
4,O=C(CN1C(=O)NC(Cc2ccccc2)(Cc2ccccc2)C1=O)NCC1CCCCC1,16.1% (inactive)
5,CN(C)/C=C(\C#N)C(=O)c1cccnc1Oc1cccc(F)c1,10.6% (inactive)
6,CCOc1cc(NC(=O)c2ccco2)c(OCC)cc1NC(=O)COc1ccccc1,6.65% (inactive)
7,CC(=O)c1cccc(NC(=O)C2CCCN2S(=O)(=O)c2cccc3nsnc23)c1 (stereo unspecified),18.2% (inactive)
8,O=C(Nc1ccc(Br)cc1)C1CCC(=O)N1Cc1ccccc1Cl (stereo unspecified),-0.46% (inactive)
9,COc1ccc(-c2nc(CS(=O)CC(=O)N3CCc4ccccc4C3)c(C)o2)cc1 (stereo unspecified),4.85% (inactive)
10,CC(C)NC(=O)C(=O)N/N=C/c1ccco1,4.76% (inactive)
11,Cc1ccc2c(c1)N(CC(=O)N1CCCc3ccccc31)C(=O)C(C)O2 (stereo unspecified),5.45% (inactive)
12,Cn1nc(C(F)(F)F)c(C(=O)Nc2cccc(C(F)(F)F)c2)c1SCc1ccc(Cl)cc1,9.33% (inactive)
13,Cc1c(C(=O)OC(C)C)sc(NC(=O)c2cccnc2)c1C#N,11.5% (inactive)
14,Cc1ccccc1-c1nnc(SCC(=O)NCc2ccc3c(c2)OCO3)n1C,12.7% (inactive)
15,N/C(=N\OC(=O)c1cc(-c2ccccc2)nc2ccccc12)c1ccncc1,13.9% (inactive)
16,O=C(Nc1ccccc1)c1ccccc1NC(=O)C(F)(F)F,10.5% (inactive)
17,CN1CC(c2ccccc2)C2(COc3ccccc3C2=O)C12C(=O)Nc1ccccc12 (stereo unspecified),32.5% (active)
18,CC(C)(CCl)C(=O)Nc1ccc(Sc2ccc(F)cc2)cc1,37.1% (active)
19,Cc1cccc(Cn2c(SCCO)nc3c2c(=O)n(C)c(=O)n3C)c1,3.8% (inactive)

# From PubChem BioAssay AID738 (SRMLSC, 2007)
